Screening data: PubChem, National Center for Advancing Translational Sciences (NCATS)
Hits are enriched below; roughly 7.5% of the tested compounds scored in any of these assays.
VP16 counter: Gal4-VP16 reporter inhibition counter-screen | AID 2546 | Potency, µM (doses to about 53.6 µM), for the others: top-dose activity, negative = inhibition, hits mostly inhibitors | Drosophila S2 Gal4-VP16 UAS-luciferase, luminescence, 20 h | actives 3.5% (n = 310,000);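 note: Gal4-VP16 expression switched on by copper sulfate through the metallothionein promoter; potency is the fitted concentration of half-maximal effect; nearly all actives have a fitted effect of over 50% in size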
B2AR arrestin: recruits beta-arrestin to the human beta2-adrenergic receptor; actives 0.02% (n = 330,000); Potency, µM (top dose mostly 46.1 µM), without a hit: at the top dose activation, usual class: activators; P07550; beta-arrestin recruitment to beta2AR, cell-based reporter;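 note: potency is the fitted concentration of half-maximal effect; 0% = DMSO controls and full agonism = EC100 isoproterenol or metaproterenol; nearly all actives have a fitted effect of over 65% in size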
ELG1 DNA repair: blocks ELG1-dependent DNA repair in HEK293T cells; HEK293T ELG1-luciferase reporter, luminescence, 16 h; DNA damage induced by 5-fluorouridine; Potency, µM (highest dose often 46.1 µM), without a hit: top-dose activity change, negative = inhibition, usual class: inhibitors; actives 2.3% (n = 330,000); AID 504467; note: potency is the fitted concentration of half-maximal effect; nearly all actives have a fitted effect of over 55% in size
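Quantitative HTS, concentration-response format. 2,000 cells/well co-treated with 5-fluorouridine and compound, 16 hr in 5% CO2 at 37 °C; ONE-Glo luminescence read after 30 min.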
RORg inh: inhibitors of mouse ROR gamma transcriptional activity. Potency, µM (titrated, usually from 53.6 µM), inactives show at the top dose activity change, negative = inhibition, actives largely listed as inhibitors. actives 5.4% (n = 310,000). Drosophila S2 Gal4-RORgamma UAS-luciferase reporter, 20 h. P51450; note: potency is the fitted concentration of half-maximal effect; nearly all actives have a fitted effect of over 60% in size
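A Gal4/UAS one-hybrid system in insect cells: metallothionein-promoter Gal4–ROR gamma fusion plus Photinus luciferase reporter. Copper sulfate 700 uM final, 20 hr ambient incubation, luminescent detection after 10 min with reagent.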
TSHR antagonist: antagonists of human thyroid stimulating hormone receptor; activity change, negative = inhibition, % at 11.5 µM; actives 0.2% (n = 330,000); AID 504810; TSHR-expressing cells, TSH-stimulated cAMP HTRF, 2 h; stronger effect = lower value;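 active = activity change below a set negative limit, meaning inhibition stronger than a set level, cut at about -70% in these data; inconclusive = activity change between two set negative limits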
Target sequence (P16473 whole entry, looked up): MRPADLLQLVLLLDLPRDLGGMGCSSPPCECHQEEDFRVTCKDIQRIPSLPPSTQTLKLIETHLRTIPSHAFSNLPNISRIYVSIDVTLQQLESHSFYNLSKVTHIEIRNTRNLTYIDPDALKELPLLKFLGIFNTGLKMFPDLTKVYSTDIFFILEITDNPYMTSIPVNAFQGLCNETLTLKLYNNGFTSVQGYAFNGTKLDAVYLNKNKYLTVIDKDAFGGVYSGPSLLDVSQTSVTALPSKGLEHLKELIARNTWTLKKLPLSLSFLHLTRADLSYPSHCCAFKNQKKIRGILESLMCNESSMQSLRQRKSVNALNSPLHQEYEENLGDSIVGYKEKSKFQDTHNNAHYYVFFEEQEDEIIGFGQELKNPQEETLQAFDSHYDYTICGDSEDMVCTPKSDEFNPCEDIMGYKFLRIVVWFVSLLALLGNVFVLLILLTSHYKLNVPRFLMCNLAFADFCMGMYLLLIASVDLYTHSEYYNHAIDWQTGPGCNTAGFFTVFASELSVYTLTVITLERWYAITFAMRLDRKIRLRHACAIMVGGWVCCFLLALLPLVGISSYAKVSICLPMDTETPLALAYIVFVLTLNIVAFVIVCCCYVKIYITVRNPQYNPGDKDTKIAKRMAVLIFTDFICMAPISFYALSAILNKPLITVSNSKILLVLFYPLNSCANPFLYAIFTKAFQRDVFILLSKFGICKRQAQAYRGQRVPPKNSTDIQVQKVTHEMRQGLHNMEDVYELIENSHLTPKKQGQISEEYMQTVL
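Read-out is FRET at 665 nm (cryptate excitation 337 nm) from a cryptate-tagged anti-cAMP antibody, competed by cell cAMP against cAMP-d2. Compounds are tested on freshly harvested TSHR cells challenged with 4nM TSH (EC80) for 2 hours at 37 deg C.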
Active calls of the source: *; [ ] = dose if it differs, or a comment. Unless noted, calls come from the whole dose curve; as a rule, active = well fitted curve in the direction sought with a large enough effect; inconclusive = small, poorly fitted or top-dose-only effect, or another doubt; inactive = no such curve, though single readings can be large; an effect the other way counts as inactive or inconclusive. Unless noted, % is set by controls: 0 for no effect and ±100 for the full control effect.

`CCOC(=O)c1c(C)[nH]c(C(=O)N2CCN(C(=O)OCC)CC2)c1C` gave VP16 counter -11%, B2AR arrestin 0%, ELG1 DNA repair 0%, RORg inh -29% and TSHR antagonist 5.
For CCOc1ccc(-n2c(=O)c3sccc3n(CC(=O)NCC3CCCO3)c2=O)cc1 (centres undefined) the results were VP16 counter -2%, B2AR arrestin 0%, ELG1 DNA repair -4%, RORg inh 2% and TSHR antagonist 20.
O=C(O)CCC(=O)Nc1cccc(-c2nc3ccccc3o2)c1 was read as VP16 counter -6%, B2AR arrestin 0%, ELG1 DNA repair 1%, RORg inh 17% and TSHR antagonist 3.
CCN(CC)c1ccc(/C=C/C(=O)C2C(=O)C=C(C)OC2=O)cc1 (centres undefined) was read as VP16 counter inconclusive, B2AR arrestin 0%, ELG1 DNA repair inconclusive, RORg inh 13µM* and TSHR antagonist -11.
For COCCn1c(-c2ccccc2)nc2ccccc21 the results were VP16 counter -6%, B2AR arrestin -1%, ELG1 DNA repair inconclusive, RORg inh inconclusive and TSHR antagonist -11.
For Cc1noc(C)c1-c1cc(NC2CC2)ncn1 the results were VP16 counter 12% and RORg inh inconclusive.
For COc1cc(C(=O)NNC(=S)NC(=O)c2ccc(Cl)cc2)cc(OC)c1OC the results were VP16 counter inconclusive, B2AR arrestin -1%, ELG1 DNA repair -1%, RORg inh inconclusive and TSHR antagonist -16.
`Cc1cc(C)n(-c2nc(C)nc(NCc3ccccc3)n2)n1` gave VP16 counter 5.6µM*, B2AR arrestin 5%, ELG1 DNA repair inconclusive, RORg inh 1.6µM* and TSHR antagonist -18.
Screening Cc1n[nH]c(=S)n1/N=C/c1ccc(OCc2ccc(Cl)cc2)cc1 returned VP16 counter -13%, B2AR arrestin 3%, ELG1 DNA repair inconclusive, RORg inh 5.6µM* and TSHR antagonist -10.
`COc1cc(CC(=O)OCC(=O)c2c[nH]c3ccccc23)cc(OC)c1OC` gave B2AR arrestin 0%, ELG1 DNA repair -27% and TSHR antagonist -12.
COc1cccc2c1CCCC2CCCN1CCN(C2CCCCC2)CC1 (centres undefined) was read as VP16 counter -1% and RORg inh -2%.
Screening O=C1C2C3C=CC(CO)(O3)C2C(=O)N1c1ccc(-c2ccccc2)cc1 (centres undefined) returned VP16 counter 10µM*, B2AR arrestin -1%, ELG1 DNA repair inconclusive, RORg inh 6.3µM* and TSHR antagonist -18.
Screening c1cncc(-c2nnc(SCc3nc4ccccc4[nH]3)o2)c1 returned VP16 counter 13%, B2AR arrestin 0%, ELG1 DNA repair 1%, RORg inh inconclusive and TSHR antagonist 0.
For CCn1c(SCC(=O)N2CCCc3ccccc32)nc2c(c1=O)SC(C)C2 (centres undefined) the results were VP16 counter 0%, B2AR arrestin 0%, ELG1 DNA repair inconclusive, RORg inh 26% and TSHR antagonist 0.
CCCN(CC(=O)Nc1ccccc1C)C(=O)c1ccc(N2CCCCC2)c([N+](=O)[O-])c1 was read as B2AR arrestin 0%, ELG1 DNA repair -6% and TSHR antagonist -1.
`C[Si](C)(C)n1ccnc1` gave VP16 counter -2%, B2AR arrestin 0%, ELG1 DNA repair -13%, RORg inh 0% and TSHR antagonist 0.
`O=c1cc(-c2ccccc2)nc2c(-c3ccccc3)c(C(F)(F)F)[nH]n12` gave VP16 counter 3%, B2AR arrestin 0%, ELG1 DNA repair inconclusive, RORg inh -37% and TSHR antagonist -50.
Screening COc1ccc2oc(=O)c(/C(C)=N/NC(=O)c3ccncc3)cc2c1 returned VP16 counter inconclusive, B2AR arrestin -1%, ELG1 DNA repair -3%, RORg inh 13µM* and TSHR antagonist -2.
S=c1[nH]nc(COc2ccc(Cl)cc2)n1Cc1ccccc1 was read as VP16 counter inconclusive, B2AR arrestin 0%, ELG1 DNA repair -12%, RORg inh 2.5µM* and TSHR antagonist -2.
